Reference: PubChem BioAssay (NCI)
Compounds without any hit were thinned out: in the full panel of roughly 83,000, 20% have a hit.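 Negative percent growth values reflect cell death: -40 means 40% of the cells present at the start died, and -100 means all died.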 Unmarked numbers belong to inactive results. Calls of active or inactive are those of the source. Rule for the calls: active = growth percent below 10; inactive = the rest.

These molecules were tested on MOLT-4 leukemia (assay: NCI-60 one-dose screen, 48 h (100 = growth as untreated, 0 = no growth, -100 = all killed)). Details: 10 µM unless noted.

SMILES	growth
Nc1cc2ccccc2c(=O)n1NC(=O)c1ccc(I)cc1	99.2%
CC(=O)Nc1cccc(Nc2nc(N[C@H]3CCCc4ccccc43)c3ccccc3n2)c1	100%
CCN(CC)C(=O)N/C(N)=N/c1nc2ccccc2s1	-4.3% (active)
O=C(O)c1cccc(-c2ccc(/C=N/NC(=O)c3[nH]c4ccc(Br)cc4c3-c3ccccc3)o2)c1	63.6%
NS(=O)(=O)c1ccc(-n2cc(-c3cccc(NC(=O)c4cc(C(F)(F)F)cc(C(F)(F)F)c4)c3)nn2)cc1	75.1%
C[C@H](Nc1nc(NCCc2ccccc2)nc2ccccc12)c1ccccc1	-60.3% (active)
C(=C\c1cc(/C=C/c2ccccc2)c2ccccc2n1)/c1ccccc1	32.1%
C=C1CC[C@@H]2[C@]3(C)COC(c4cn(-c5ccccc5)nc4-c4ccccc4)O[C@@H]3CC[C@@]2(C)[C@@H]1C/C=C1/C(=O)OC[C@H]1O (stereo partly specified)	-45.7% (active)
N#Cc1c(-c2cccc3ccccc23)cc(-c2cccc(OCC(=O)O)c2)[nH]c1=O	85.7%
O=C(/C=C/c1cccc(OCc2ccc(F)cc2)c1)c1nc2ccccc2[nH]1	-11.2% (active)
CCOC(=O)C1=C(N)N(c2ccccc2)C2=C(C(=O)CC(C)(C)C2)C1c1cccc(Cl)c1Cl (stereo unspecified)	39.5%
CC(C)c1ccc2c(N)c(C(=O)Nc3ccc(C(F)(F)F)cn3)sc2n1	7.3% (active)
COc1ccc2cc([C@H](C)C(=O)N/N=C/c3ccc(Br)cc3)ccc2c1	86.6%
CC(=O)Oc1ccccc1C(=O)[Se]CC(=O)Nc1cccc(C(F)(F)F)c1	11.7%
COc1ccc(NC(=O)c2sc3nc(C(C)C)ccc3c2N)cc1	67.5%
CC1=C(C(=O)OCc2ccccc2)C(c2c(O)cc(O)cc2O)n2c(nc3ccccc32)N1 (stereo unspecified)	60.6%
N#Cc1ccc(/C=N/NC(=O)c2[nH]c3ccc(Br)cc3c2-c2ccccc2)o1	1.36% (active)
CC1=C(C(=O)OC(C)C)C(c2cccc(O)c2)NC(=S)N1 (stereo unspecified)	96.1%
COc1cc(-c2ccc(/C=N/NC(=O)c3[nH]c4ccc(Br)cc4c3-c3ccccc3)s2)cc(OC)c1OC	79.1%

SMILES	growth
COc1cc(/C=C/C(=O)c2nnn(-c3ccc(Cl)cc3)c2C)cc(OC)c1OC	-10.7% (active)
CC1=C(C(=O)OCc2ccccc2)C(c2ccc(-n3cncn3)cc2)n2c(nc3ccccc32)N1 (stereo unspecified)	36.6%
COc1cc(-c2cc(-c3cccc(OCC(=O)O)c3)[nH]c(=O)c2C#N)cc(OC)c1OC	85.9%
CSc1ccc(C(=O)Nc2ccc3nn(/C(C#N)=C/c4ccccn4)nc3c2)cc1	-24.9% (active)
CSc1ccc(NC(=O)c2ccc3nn(/C(C#N)=C/c4ccccn4)nc3c2)cc1	-20.4% (active)
CC1CCCCN1CCCNC(=O)N/C(N)=N/c1nc2ccccc2s1 (stereo unspecified)	16.4%
O=C(O)c1ccc(-c2ccc(/C=N/NC(=O)c3[nH]c4ccc(Br)cc4c3-c3ccccc3)s2)cc1	10.7%
CSc1ccccc1NC(=O)c1ccc2nnn(/C(C#N)=C/c3ccccn3)c2c1	-27.9% (active)
Clc1cccc(Cl)c1/C=C/c1cc(/C=C/c2ccc(Br)cc2)c2ccccc2n1	84.8%
C=C1CC[C@@H]2[C@]3(C)COC(c4cn[nH]c4-c4ccc(OC)cc4)O[C@@H]3CC[C@@]2(C)[C@@H]1C/C=C1/C(=O)OCC1O (stereo partly specified)	8.3% (active)
CSc1ccc(C(=O)Nc2ccc3nnn(/C(C#N)=C/c4ccccn4)c3c2)cc1	12.1%
CC(=O)Nc1cccc(Nc2nccc(N[C@@H](C)c3ccccc3)n2)c1	20.5%
O=C(N/N=C/c1ccc(-c2ccc(O)cc2)s1)c1[nH]c2ccc(Br)cc2c1-c1ccccc1	-13.3% (active)
COc1cc(CNC(=O)/C=C/c2ccc3c(c2)OCO3)ccc1OCc1cn(-c2cccc(C(F)(F)F)c2)nn1	48.8%
O=C(O)c1ccc(-c2ccc(/C=N/NC(=O)c3[nH]c4ccc(Br)cc4c3-c3ccccc3)o2)cc1	14.1%
CCCCOc1ccc(NC(=O)c2sc3nc(C)ccc3c2N)cc1	48%
Cc1ccc2c(N)c(C(=O)Nc3ccc(-c4ccccc4)cc3)sc2n1	50.9%
COc1ccc2nc(Nc3cccc(NC(=O)c4ccc(CN5CCCN(C)CC5)c(C(F)(F)F)c4)c3)ccc2c1	-4.91% (active)
N#Cc1c(-c2cccnc2)cc(-c2ccc3ccccc3c2)[nH]c1=O	91.5%

Each molecule was assayed on SR leukemia in the same assay as above. Details: 10 µM unless noted.

SMILES	growth
Nc1cc2ccccc2c(=O)n1NC(=O)c1ccc(I)cc1	88.3%
CC(=O)Nc1cccc(Nc2nc(N[C@H]3CCCc4ccccc43)c3ccccc3n2)c1	81.3%
CCN(CC)C(=O)N/C(N)=N/c1nc2ccccc2s1	32%
O=C(O)c1cccc(-c2ccc(/C=N/NC(=O)c3[nH]c4ccc(Br)cc4c3-c3ccccc3)o2)c1	21.1%
NS(=O)(=O)c1ccc(-n2cc(-c3cccc(NC(=O)c4cc(C(F)(F)F)cc(C(F)(F)F)c4)c3)nn2)cc1	47.4%
C[C@H](Nc1nc(NCCc2ccccc2)nc2ccccc12)c1ccccc1	-64.3% (active)
C(=C\c1cc(/C=C/c2ccccc2)c2ccccc2n1)/c1ccccc1	36.7%
C=C1CC[C@@H]2[C@]3(C)COC(c4cn(-c5ccccc5)nc4-c4ccccc4)O[C@@H]3CC[C@@]2(C)[C@@H]1C/C=C1/C(=O)OC[C@H]1O (stereo partly specified)	-32.7% (active)
N#Cc1c(-c2cccc3ccccc23)cc(-c2cccc(OCC(=O)O)c2)[nH]c1=O	87.2%
O=C(/C=C/c1cccc(OCc2ccc(F)cc2)c1)c1nc2ccccc2[nH]1	-44% (active)
CCOC(=O)C1=C(N)N(c2ccccc2)C2=C(C(=O)CC(C)(C)C2)C1c1cccc(Cl)c1Cl (stereo unspecified)	56.3%
CC(C)c1ccc2c(N)c(C(=O)Nc3ccc(C(F)(F)F)cn3)sc2n1	41.9%
COc1ccc2cc([C@H](C)C(=O)N/N=C/c3ccc(Br)cc3)ccc2c1	87.3%
CC(=O)Oc1ccccc1C(=O)[Se]CC(=O)Nc1cccc(C(F)(F)F)c1	31.2%
COc1ccc(NC(=O)c2sc3nc(C(C)C)ccc3c2N)cc1	60%
CC1=C(C(=O)OCc2ccccc2)C(c2c(O)cc(O)cc2O)n2c(nc3ccccc32)N1 (stereo unspecified)	18.5%
N#Cc1ccc(/C=N/NC(=O)c2[nH]c3ccc(Br)cc3c2-c2ccccc2)o1	4.35% (active)
CC1=C(C(=O)OC(C)C)C(c2cccc(O)c2)NC(=S)N1 (stereo unspecified)	90.7%
COc1cc(-c2ccc(/C=N/NC(=O)c3[nH]c4ccc(Br)cc4c3-c3ccccc3)s2)cc(OC)c1OC	79%

SMILES	growth
COc1cc(/C=C/C(=O)c2nnn(-c3ccc(Cl)cc3)c2C)cc(OC)c1OC	5.48% (active)
CC1=C(C(=O)OCc2ccccc2)C(c2ccc(-n3cncn3)cc2)n2c(nc3ccccc32)N1 (stereo unspecified)	18%
COc1cc(-c2cc(-c3cccc(OCC(=O)O)c3)[nH]c(=O)c2C#N)cc(OC)c1OC	83.6%
CSc1ccc(C(=O)Nc2ccc3nn(/C(C#N)=C/c4ccccn4)nc3c2)cc1	-3.69% (active)
CSc1ccc(NC(=O)c2ccc3nn(/C(C#N)=C/c4ccccn4)nc3c2)cc1	-6.88% (active)
CC1CCCCN1CCCNC(=O)N/C(N)=N/c1nc2ccccc2s1 (stereo unspecified)	-17.1% (active)
O=C(O)c1ccc(-c2ccc(/C=N/NC(=O)c3[nH]c4ccc(Br)cc4c3-c3ccccc3)s2)cc1	0.386% (active)
CSc1ccccc1NC(=O)c1ccc2nnn(/C(C#N)=C/c3ccccn3)c2c1	-5.23% (active)
Clc1cccc(Cl)c1/C=C/c1cc(/C=C/c2ccc(Br)cc2)c2ccccc2n1	92.4%
C=C1CC[C@@H]2[C@]3(C)COC(c4cn[nH]c4-c4ccc(OC)cc4)O[C@@H]3CC[C@@]2(C)[C@@H]1C/C=C1/C(=O)OCC1O (stereo partly specified)	-29.9% (active)
CSc1ccc(C(=O)Nc2ccc3nnn(/C(C#N)=C/c4ccccn4)c3c2)cc1	-9.41% (active)
CC(=O)Nc1cccc(Nc2nccc(N[C@@H](C)c3ccccc3)n2)c1	2.48% (active)
O=C(N/N=C/c1ccc(-c2ccc(O)cc2)s1)c1[nH]c2ccc(Br)cc2c1-c1ccccc1	-22.4% (active)
COc1cc(CNC(=O)/C=C/c2ccc3c(c2)OCO3)ccc1OCc1cn(-c2cccc(C(F)(F)F)c2)nn1	41.5%
O=C(O)c1ccc(-c2ccc(/C=N/NC(=O)c3[nH]c4ccc(Br)cc4c3-c3ccccc3)o2)cc1	5.35% (active)
CCCCOc1ccc(NC(=O)c2sc3nc(C)ccc3c2N)cc1	19.1%
Cc1ccc2c(N)c(C(=O)Nc3ccc(-c4ccccc4)cc3)sc2n1	43.1%
COc1ccc2nc(Nc3cccc(NC(=O)c4ccc(CN5CCCN(C)CC5)c(C(F)(F)F)c4)c3)ccc2c1	4.09% (active)
N#Cc1c(-c2cccnc2)cc(-c2ccc3ccccc3c2)[nH]c1=O	73.7%
